Test results as given in PubChem BioAssay (NCATS).
Results filed as inconclusive are left out. Activity calls are given as the source filed them. Unless noted, calls come from the whole dose curve; as a rule, active = well fitted curve in the direction sought with a large enough effect; inconclusive = small, poorly fitted or top-dose-only effect, or another doubt; inactive = no such curve, though single readings can be large; an effect the other way counts as inactive or inconclusive.

Tests used:
[1] = P-glycoprotein substrates identified in KB-3-1 adenocarcinoma cell line, qHTS therapeutic library screen (AID 1346986); note: nearly all actives have a fitted effect of over 60% in size
Method in brief: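 Using luminescence to quantify ATP, parental and P-gp-overexpressing KB cells were compared after 72 h compound titration. KB-8-5-11 was also run with the P-gp inhibitor tariquidar.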

[2] = P-glycoprotein substrates identified in KB-8-5-11 adenocarcinoma cell line, qHTS therapeutic library screen (AID 1346987); note: nearly all actives have a fitted effect of over 65% in size; note: potency is the fitted concentration of half-maximal effect
Method in brief: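 Human cervical adenocarcinoma KB-8-5-11 cells, selected in colchicine to over-express P-gp and assayed without it, were exposed for 72 h to titrated compounds. An ATP-based luminescent viability signal gave AC50.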

[3] = molecular target: Cytochrome P450 2D6 (Homo sapiens) (UniProt P10635); assay: Cytochrome P450 family 2 subfamily D member 6 (CYP2D6) small molecule antagonists: luciferase biochemical (cell-free) qHTS assay (AID 1645840; active = well fitted curve in the direction sought with a large enough effect in the repeat runs; an effect the other way counts as inactive or inconclusive; note: nearly all actives have a fitted effect of over 55% in size; note: potency is the fitted concentration of half-maximal effect; for activity change, negative = inhibition: % is set by controls: 0 for no effect and ±100 for the full control effect)
Method in brief: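 P450-Glo CYP2D6 system: proluciferin substrate converted by enzyme to luciferin, read by luminescence proportional to activity. Enzyme-substrate mix with compound 10 min at room temperature, then NADPH regeneration 1 h before detection reagent.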

[4] = Primary qHTS for inhibitors of nuclear receptor binding SET domain protein 2 (NSD2) in an isogenic RCH-ACV NSD2 p.E1099K mutant (9B) (AID 1645876); note: nearly all actives have a fitted effect of over 70% in size; note: potency is the fitted concentration of half-maximal effect
[5] = Primary qHTS for inhibitors of nuclear receptor binding SET domain protein 2 (NSD2) in an RCH-ACV wild type WT cells (2C) (AID 1645877); note: nearly all actives have a fitted effect of over 70% in size; note: potency is the fitted concentration of half-maximal effect
[6] = molecular target: Catechol O-methyltransferase (Homo sapiens) (UniProt P21964); assay: Confirmatory Screen for Target Class Profiling of Small Molecule Inhibitors of Methyltransferases (AID 1745852); conditions: MTase-Glo luminescence, SAH detection, recombinant enzyme; measured here: COMT max response; stronger effect = lower value; for activity change, negative = inhibition: % is set by controls: 0 for no effect and ±100 for the full control effect
[7] = molecular target: Guanidinoacetate N-methyltransferase (Homo sapiens) (UniProt Q14353); assay: as above; conditions: activity change, negative = inhibition: at 57.3 µM (top of the series) unless noted
[8] = molecular target: Nicotinamide N-methyltransferase (Homo sapiens) (UniProt P40261); assay: as above; conditions: MTase-Glo luminescence, SAH detection, recombinant enzyme; measured here: NNMT max response; stronger effect = lower value
[9] = molecular target: Phenylethanolamine N-methyltransferase (Homo sapiens) (UniProt P11086); assay: as above; conditions: MTase-Glo luminescence, SAH detection, recombinant enzyme; measured here: PNMT max response; stronger effect = lower value
CRL-7250 [10] = assay: Cytotoxic Profiling of Annotated Libraries Using Quantitative High-Throughput Screening (AID 1296008); conditions: Five cell lines viability, CellTiter-Glo ATP luminescence, 48-72 h; max response: stronger effect = lower value; note: nearly all actives have a fitted effect of over 60% in size; note: potency is the fitted concentration of half-maximal effect; for max response: % is set by controls: 0 for no effect and ±100 for the full control effect
Method in brief: (§1)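 Compounds were pin-transferred onto cells and incubated 48 or 72 hr at 37 degree Celsius, 95% humidity. CellTiter-Glo was added, plates sat 10 min at room temperature, then ATP-coupled luminescence was imaged as the viability read-out.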

KB-3-1 = assay: as above; conditions: Five cell lines viability, CellTiter-Glo ATP luminescence, 48-72 h; max response: stronger effect = lower value
Method in brief: as §1

CRL-7250 [11] = assay: qHTS assay to identify novel small-molecules to repurpose for Merkel cell carcinoma treatment (AID 1296009); conditions: MCC and control cell lines, CellTiter-Glo viability, 72 h; series mostly up to 92 µM; note: nearly all actives have a fitted effect of over 60% in size
Method in brief: (§2)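 Luminescence from CellTiter-Glo, read 10 min after addition at room temperature, reported viability following a 72 hr, 37 degree celsius treatment with NPC or MIPE compounds in titration; values normalized to plate controls.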

HACAT = assay: as above; conditions: MCC and control cell lines, CellTiter-Glo viability, 72 h; at 44.8 µM (top of the series) unless noted
Method in brief: as §2

NIH3T3 = assay: as above; conditions: MCC and control cell lines, CellTiter-Glo viability, 72 h; at 44.8 µM (top of the series) unless noted
Method in brief: as §2

HeLa = assay: Primary qHTS to identify gynecologic anti-cancer compounds using libraries of approved drugs and bioactive compounds (AID 1345084); conditions: Gynecologic cancer cell panel viability, ATPlite luminescence, 48 h; series mostly up to 57.5 µM; note: nearly all actives have a fitted effect of over 55% in size; note: potency is the fitted concentration of half-maximal effect
Method in brief: (§3)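 Luminescence from the ATPlite ATP-monitoring reagent indicates viable cell number; lower signal means cytotoxicity. Cells received compound 16 h after seeding and were exposed for 48 h across five concentrations.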

[12] = qHTS drug screen for cell cycle checkpoint inhibitors in PARPi-resistant BRCA-mutant ovarian cancer cell lines. (AID 1963452; calls by dose curve); conditions: PEO1/OlaR viability, CellTiter-Glo luminescence, 96 h, stronger effect = lower value
Method in brief: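 PEO1, PEO4 and PEO1/OlaR ovarian cancer cells, 600 per well, exposed 96 h at 37C to a dilution series. Viability read by CellTiter-Glo luminescence, normalized to DMSO and empty wells; activity summarized as Z-AUC.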

HEK293 = assay: Cytotoxic Profiling of Annotated Libraries Using Quantitative High-Throughput Screening (AID 1296008); conditions: Five cell lines viability, CellTiter-Glo ATP luminescence, 48-72 h; max response: stronger effect = lower value; note: nearly all actives have a fitted effect of over 60% in size; note: potency is the fitted concentration of half-maximal effect; for max response: % is set by controls: 0 for no effect and ±100 for the full control effect
Method in brief: as §1

SKOV3 = assay: Primary qHTS to identify gynecologic anti-cancer compounds using libraries of approved drugs and bioactive compounds (AID 1345084); conditions: Gynecologic cancer cell panel viability, ATPlite luminescence, 48 h; series mostly up to 57.5 µM; note: nearly all actives have a fitted effect of over 55% in size; note: potency is the fitted concentration of half-maximal effect
Method in brief: as §3

[13] = test system: Zika virus NS2B-NS3 protease (unlinked complex); assay: Primary screen GU Rhodamine qHTS for Zika virus inhibitors: Unlinked NS2B-NS3 protease assay (AID 1347159)
Method in brief: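 Percent inhibition came from the 15-min rise in Rhodamine110 fluorescence (1.5 microM substrate, ~15% conversion), normalized to no-inhibitor and no-enzyme wells and Hill-fitted. Unlinked protease, 25 nM, pH 8.0 Tris buffer; compounds up to 114 microM, 15-min preincubation.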

[14] = molecular target: Cytochrome P450 2C9 (Homo sapiens) (UniProt P11712); assay: Cytochrome P450 family 2 subfamily C member 9 (CYP2C9) small molecule antagonists: luciferase biochemical (cell-free) qHTS assay (AID 1645842; active = well fitted curve in the direction sought with a large enough effect in the repeat runs; an effect the other way counts as inactive or inconclusive; note: potency is the fitted concentration of half-maximal effect; nearly all actives have a fitted effect of over 55% in size)
Method in brief: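 P450-Glo CYP2C9 system: proluciferin substrate with enzyme in mix containing 0.4% BSA, 10 min at room temperature, then NADPH regeneration solution added and incubated 1 h at 37C. Detection reagent stopped reaction; luminescence read after 20 min as RLU.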

Chain of Cytochrome P450 2D6 (Homo sapiens) (P10635 whole entry, looked up): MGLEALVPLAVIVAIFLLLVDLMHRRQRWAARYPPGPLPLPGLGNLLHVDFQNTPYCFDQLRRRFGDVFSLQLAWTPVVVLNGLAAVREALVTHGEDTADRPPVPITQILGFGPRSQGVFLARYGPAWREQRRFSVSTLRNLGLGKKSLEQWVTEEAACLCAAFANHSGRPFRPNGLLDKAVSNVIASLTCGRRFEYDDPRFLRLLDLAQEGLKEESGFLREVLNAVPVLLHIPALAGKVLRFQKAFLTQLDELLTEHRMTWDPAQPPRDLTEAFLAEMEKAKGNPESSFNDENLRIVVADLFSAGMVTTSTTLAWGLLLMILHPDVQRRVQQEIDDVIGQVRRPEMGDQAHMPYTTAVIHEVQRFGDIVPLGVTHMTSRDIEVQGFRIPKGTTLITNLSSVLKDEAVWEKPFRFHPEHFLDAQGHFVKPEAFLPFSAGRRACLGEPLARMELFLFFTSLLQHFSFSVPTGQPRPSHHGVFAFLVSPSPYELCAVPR
Chain of Nicotinamide N-methyltransferase (Homo sapiens) (P40261 whole entry, looked up): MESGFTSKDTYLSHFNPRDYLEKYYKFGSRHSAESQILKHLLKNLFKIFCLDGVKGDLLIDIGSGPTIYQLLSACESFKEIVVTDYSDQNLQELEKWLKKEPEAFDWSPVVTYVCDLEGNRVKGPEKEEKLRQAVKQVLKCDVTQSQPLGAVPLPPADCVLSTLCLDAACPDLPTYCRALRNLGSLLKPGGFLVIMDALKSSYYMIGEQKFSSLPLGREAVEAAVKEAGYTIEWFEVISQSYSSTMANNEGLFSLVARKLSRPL
Chain of Catechol O-methyltransferase (Homo sapiens) (P21964 whole entry, looked up): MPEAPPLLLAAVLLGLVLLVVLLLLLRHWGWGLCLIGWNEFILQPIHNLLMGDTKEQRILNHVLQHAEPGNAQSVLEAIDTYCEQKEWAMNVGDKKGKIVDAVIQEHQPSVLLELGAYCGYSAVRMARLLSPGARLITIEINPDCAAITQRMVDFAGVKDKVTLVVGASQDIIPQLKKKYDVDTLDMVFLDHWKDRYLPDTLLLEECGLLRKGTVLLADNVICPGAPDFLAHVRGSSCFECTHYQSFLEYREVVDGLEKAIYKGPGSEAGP
Chain of Phenylethanolamine N-methyltransferase (Homo sapiens) (P11086 whole entry, looked up): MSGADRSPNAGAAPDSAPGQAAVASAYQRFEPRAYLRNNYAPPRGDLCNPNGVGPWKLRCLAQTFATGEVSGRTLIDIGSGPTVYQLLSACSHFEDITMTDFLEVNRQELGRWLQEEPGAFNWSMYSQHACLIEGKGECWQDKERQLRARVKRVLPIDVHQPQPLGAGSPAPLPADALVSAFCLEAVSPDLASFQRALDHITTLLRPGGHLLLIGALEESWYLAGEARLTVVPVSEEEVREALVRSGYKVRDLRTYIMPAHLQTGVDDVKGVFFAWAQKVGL
Chain of Cytochrome P450 2C9 (Homo sapiens) (P11712 whole entry, looked up): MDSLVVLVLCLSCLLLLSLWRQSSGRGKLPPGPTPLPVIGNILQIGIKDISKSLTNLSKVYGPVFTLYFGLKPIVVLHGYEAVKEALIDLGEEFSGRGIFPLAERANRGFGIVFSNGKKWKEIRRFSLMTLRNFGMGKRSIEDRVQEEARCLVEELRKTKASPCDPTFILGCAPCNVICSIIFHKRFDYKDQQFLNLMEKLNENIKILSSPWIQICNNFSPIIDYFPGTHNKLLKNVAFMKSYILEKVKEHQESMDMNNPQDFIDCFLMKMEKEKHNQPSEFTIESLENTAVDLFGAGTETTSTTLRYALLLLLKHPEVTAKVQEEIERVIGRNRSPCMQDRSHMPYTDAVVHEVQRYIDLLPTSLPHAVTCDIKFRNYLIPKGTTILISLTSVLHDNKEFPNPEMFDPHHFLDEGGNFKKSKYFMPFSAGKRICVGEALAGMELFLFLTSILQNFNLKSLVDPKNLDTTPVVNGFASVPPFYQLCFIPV

CCCN(CCC)[C@@H]1CCc2ccc3[nH]c(C#N)cc3c2C1
-9.72%: activity [8]
0%: activity change, negative = inhibition [7]
active: Potency [3] 0.338 µM
inactive: Potency [1] | Potency [2] | Potency [4] | Potency [5] | outcome (CRL-7250 [10]) | outcome (KB-3-1) | Potency (CRL-7250 [11]) | outcome (HACAT) | outcome (NIH3T3) | Potency (HeLa)
-4.55%: activity [9]
-0.359%: activity [6]

COc1cc(C(=O)N2CC[C@@H](O)[C@@H](N)C2)cc2nc(-c3cc4ccccc4n3CC3CC3)n(C)c12
inactive: Z-AUC [12] 0.124
0.456: Z-AUC ([12]; measured here: PEO4 Z-AUC)
1.05: Z-AUC ([12]; measured here: PEO1 parental Z-AUC)
active: Potency [4] 20.9 µM | Potency [5] 18.6 µM | Potency (CRL-7250 [10]) 20.9 µM | Potency (HEK293) 14.8 µM

Cc1c(N[C@@H](c2nnc(-c3ccc(C#N)cc3)o2)[C@H](C)O)ccc(C#N)c1Cl
inactive: Potency [2] | outcome (CRL-7250 [10]) | max response (KB-3-1) -17.4% | Potency (CRL-7250 [11]) | Potency (HeLa) | Potency (SKOV3)

CCN1C[C@]2(COC)CC[C@H](O)[C@@]34C5C[C@@H]6[C@@H](OC)C[C@@](OC(C)=O)(C5[C@@H]6OC(C)=O)[C@H]([C@H](OC)C23)[C@@H]14 (some centres not stated)
inactive: Potency [2] | Potency [13] | Potency [4] | Potency [5] | max response (CRL-7250 [10]) 0.922% | max response (HEK293) 3.98% | max response (KB-3-1) -0.111% | Potency (HeLa) | Potency (SKOV3)

C=C(C)[C@@]12O[C@@H]1[C@@]1(C)C(=CC2=O)CC[C@@H](OC(C)=O)[C@@H]1C
active: Potency [2] 5.17 µM | Potency [4] 4.59 µM | Potency [5] 3.25 µM | Potency (CRL-7250 [10]) 6.51 µM | Potency (HEK293) 3.26 µM | Potency (KB-3-1) 13 µM | Potency (SKOV3) 3.16 µM

C#C[C@]1(O)CC[C@H]2[C@@H]3CC[C@H]4Cc5nc6nc7ccccc7n6cc5C[C@]4(C)[C@H]3CC[C@@]21C
-21%: activity [8]
-2.81%: activity change, negative = inhibition [7]
-31.4%: activity [9]
active: Potency [2] 20.6 µM | Potency [4] 12.9 µM | Potency [5] 11.5 µM | Potency (HEK293) 14.6 µM
-13.5%: activity [6]
inactive: max response (CRL-7250 [10]) 1.18% | Potency (HeLa)

COC1(C[S@@](=O)c2ccccc2)CCN(CCc2c[nH]c3ccc(F)cc23)CC1
active: Potency [3] 2.39 µM
inactive: Potency [2] | Potency [13] | max response (CRL-7250 [10]) 3.05% | max response (KB-3-1) 6.86% | Potency (HeLa) | Potency (SKOV3)

COc1ccc2[nH]c(-c3ccccc3)c(CCN(C)C)c2c1
inactive: Potency [2] | Potency [13] | outcome (CRL-7250 [10]) | Potency (CRL-7250 [11]) | outcome (HACAT) | Potency (SKOV3)
active: Potency [3] 2.13 µM

CCOP(=O)(OCC)Oc1ccc2c(C)cc(=O)oc2c1
inactive: max response (CRL-7250 [10]) -4.98% | max response (KB-3-1) -1.13% | Potency (HeLa) | Potency (SKOV3)

C/C=C1/CN2CC[C@]34C(=Nc5ccccc53)[C@@H]2C[C@@H]1[C@H]4C(=O)OC
inactive: Potency [2] | Potency [13] | Potency [4] | max response (CRL-7250 [10]) 2.71% | max response (KB-3-1) -1.68% | Potency (HeLa) | Potency (SKOV3)

CC12CCC3C(C1)c1c(cc(O)c(C(=O)c4ccccc4)c1OC3(C)C)O2 (configuration not stated)
inactive: Potency [2] | Potency [4] | Potency [5] | outcome (CRL-7250 [10]) | Potency (CRL-7250 [11]) | Potency (HeLa) | Potency (SKOV3)

C=C(C)[C@@]12O[C@@H]1[C@@]1(C)C(=C[C@H]2O)CC[C@@H](O)[C@@H]1C
inactive: Potency [1] | Potency [2] | Potency [13] | Potency [4] | Potency [5] | max response (CRL-7250 [10]) -1.42% | outcome (KB-3-1) | Potency (HeLa) | Potency (SKOV3)

CC12Cc3cn[nH]c3C=C1CCC1C2CCC2(C)C1CCC2(C)O (configuration not stated)
inactive: outcome (CRL-7250 [10]) | Potency (CRL-7250 [11]) | Potency (SKOV3)

CN1C(=O)C(Cc2ccc3ccccc3c2)N=C(c2ccc(O)cc2)c2cc(Cl)ccc21 (configuration not stated)
inactive: Potency [13] | max response (CRL-7250 [10]) -21.8% | max response (KB-3-1) -24.1% | outcome (HACAT) | Potency (HeLa) | Potency (SKOV3)
active: Potency [3] 10.7 µM

CC(=O)C1CCC2C3CCC4C[C@@H](O)CCC4(C)C3CCC12C (some centres not stated)
inactive: Potency [13] | max response (CRL-7250 [10]) 3.25% | max response (KB-3-1) 0.129% | outcome (NIH3T3) | Potency (HeLa)

C=C[C@H]1CN2CCC1C[C@H]2[C@H](O)c1ccnc2ccccc12 (some centres not stated)
inactive: Potency [2] | Potency [13] | Potency [4] | max response (CRL-7250 [10]) -4.97% | max response (KB-3-1) 2.39% | Potency (HeLa) | Potency (SKOV3)

CCCCCn1cc(C(=O)c2cccc3ccccc23)c2ccccc21
inactive: Potency [2] | Potency [13] | Potency [3] | Potency [4] | Potency [5] | max response (KB-3-1) -15.1% | Potency (HeLa) | Potency (SKOV3)
active: Potency [14] 1.51 µM | Potency (CRL-7250 [10]) 18.4 µM
